From PubChem BioAssay
Compounds with a hit are over-represented: about 8.7% of the library has one in this group of screens.
Vaccinia Venus – inhibitors of vaccinia virus (Venus reporter). Vaccinia virus Venus reporter expression, fluorescence. Potency, µM (highest dose often 36.5 µM), for the others: at the highest dose activity change, negative = inhibition, most hits filed as inhibitors. hit rate 0.46% among 330,000; calls by dose curve; tested in A549 cells; note: nearly all actives have a fitted effect of over 30% in size
AMA1-RON2 inh – disrupts binding of P. falciparum AMA1 to RON2; AlphaScreen AMA1-biotinylated RON2 peptide binding; Potency, µM (top dose mostly 58.2 µM), inactives show at the top dose activity change, negative = inhibition, actives largely listed as inhibitors; hit rate 0.2% among 360,000; AID 720542;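 note: 0% = vehicle wells and -100% = peptide control; nearly all actives have a fitted effect of over 45% in size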
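AMA1 (3D7) with his tag at 25 nM final met compounds first, then biotinylated RON2 peptide at 25 nM; detection used donor plus acceptor beads, 10 µg/mL apiece, read by AlphaScreen after 30 min at room temperature.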
VACV mCherry inh – inhibitors of vaccinia virus infection (mCherry reporter signal) | Vaccinia virus mCherry reporter infection, fluorescence | Potency, µM (top dose mostly 36.5 µM), for inactives: top-dose activity change, negative = inhibition, actives largely listed as inhibitors | hit rate 0.63% among 310,000 | AID 720579; calls by dose curve; tested in A549 cells; note: nearly all actives have a fitted effect of over 35% in size
Pf growth 96h – P. falciparum growth inhibition at 96 hour, primary screen for plastid delayed-death inhibitors | AID 504834 | P. falciparum luciferase reporter growth, 96 h | hit rate 6.9% among 320,000 | Potency, µM (series often up to 28.7 µM), inactives show top-dose activity change, negative = inhibition, usual class: inhibitors
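Two parasite generations (96 h, 37 C, 5% CO2) of compound exposure in infected erythrocytes (0.05% parasitemia, 2% hematocrit). Luciferase-reporter P. falciparum; decreased luminescence indicates inhibited growth, aimed at apicoplast-acting delayed death.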
Pf growth 48h – P. falciparum growth inhibition at 48 hours (one generation); P. falciparum luciferase growth in erythrocytes, 48 h; Potency, µM (highest dose often 28.7 µM), for the others: top-dose activity change, negative = inhibition, hits mostly inhibitors; hit rate 5.9% among 310,000; AID 504832
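Luciferase-expressing P. falciparum in infected erythrocytes (2% hematocrit, 0.1% parasitemia final) in RPMI 1640/0.5% Albumax were exposed to compound for 48 hours at 37 C, 5% CO2; growth read as luminescence.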
* marks the source's active call; other numbers are inactive results; i = inactive; ? = inconclusive; / = no result shown; [ ] = dose if it differs, or a comment. Unless noted, calls come from the whole dose curve; as a rule, active = well fitted curve in the direction sought with a large enough effect; inconclusive = small, poorly fitted or top-dose-only effect, or another doubt; inactive = no such curve, though single readings can be large; an effect the other way counts as inactive or inconclusive. Unless noted, % is set by controls: 0 for no effect and ±100 for the full control effect; potency is the fitted concentration of half-maximal effect.

SMILES | Vaccinia Venus | AMA1-RON2 inh | VACV mCherry inh | Pf growth 96h | Pf growth 48h
Cc1cccc2sc(NNC(=O)c3ccc(S(=O)(=O)N4CC(C)CC(C)C4)cc3)nc12 (stereo not given) | ? | 40% | 28µM* | 2.9µM* | ?
CCc1ccccc1NC(=O)CSc1ncc(S(=O)(=O)c2ccccc2)c(N)n1 | 0% | / | 19% | / | /
CC(C)Oc1ccc(CNC(=O)C2CCN(Cc3cc4ccccc4n3Cc3ccccc3)CC2)cc1 | -23% | / | -26% | / | /
CCC(C)(C)NC(=O)CSc1nc(Cc2ccccc2)nc2ccccc12 | -5% | -2% | -13% | ? | ?
Cc1ccc(OCC(=O)Nc2ccc(S(=O)(=O)N3CCOCC3)cc2)c(C)c1 | 12% | -7% | 0% | 20% | ?
COc1ccc(C)cc1NC(=O)C(NCC(O)c1ccccc1)c1ccccc1 (stereo not given) | / | -21% | / | 10µM* | ?
O=C1CC(c2ccccc2)CC(O)=C1C=Nc1ccc(O)cc1 (stereo not given) | ? | 4% | ? | 13µM* | 19%
O=C(Nc1ccccc1)N1CCC(=S)Nc2ccccc21 | -1% | 23% | -5% | -5% | -8%
CC1CCN(c2nc3ccc(C(=O)O)cc3s2)CC1 | -4% | 0% | i | -12% | 1.2µM*
Cc1onc(-c2c(F)cccc2Cl)c1C(=O)OCC(=O)NCc1ccco1 | -7% | -14% | i[1.46 µM] | / | ?
CCOC(=O)c1[nH]c(C)c(CN(Cc2ccco2)C(=O)C(F)(F)F)c1C | ? | 5% | ? | 1% | 10µM*
COc1cc(-c2cnc3ccccc3c2)cc2c1OCCN(S(=O)(=O)C[C@]13CC[C@H](CC1=O)C3(C)C)C2 | 4% | / | -11% | / | /
CC(=NNc1nc2ccccc2o1)c1cc2ccccc2cn1 | 0.71µM* | ? | ? | / | /
O=C(C[N+]12CCCc3cccc(c31)CCC2)c1ccc2ccccc2c1 | -17% | / | i | / | /
COc1ccc(CNC(=O)C2CCCCN2S(=O)(=O)c2ccc(F)cc2)cc1 (stereo not given) | -1% | / | -7% | / | /
COc1cc(-c2cc(C(=O)Nc3cc(S(=O)(=O)N4CCOCC4)ccc3C)c3ccccc3n2)cc(OC)c1OC | -14% | 2% | 30% | 1µM* | 2.9µM*
O=C(CC1SC(=Nc2ccccc2)N(Cc2ccccn2)C1=O)Nc1ccc(Br)cc1 (stereo not given) | -25% | 27% | ? | ? | -71%
COc1ccc2c(CNCc3ccco3)c(C(=O)O)n(Cc3cccc(F)c3)c2c1 | 0% | / | -2% | / | /
CCc1cc(-c2[nH]ncc2-c2ccc3c(c2)OCO3)c(O)cc1O | ? | 10% | ? | ? | ?
OCC(O)/C=N/Nc1nc2ccccc2s1 (stereo not given) | 12% | 24% | ? | ? | 69%
N#Cc1c(-c2cccs2)cc(-c2ccccn2)nc1N | ? | 24% | / | 9.3µM* | -6%
COc1ccc(-c2nc(SCC(=O)NC(C)CCc3ccccc3)n[nH]2)cc1 (stereo not given) | ? | / | -17% | / | /
O=C(Nc1cccc(S(=O)(=O)N2CCOCC2)c1)c1cc(S(=O)(=O)N2CCOCC2)c(Cl)cc1Cl | / | 1% | / | / | /
Cc1nn(Cc2ccc(Cl)c(Cl)c2)c(C)c1NC(=O)c1noc2c1CCCCC2 | / | 5% | / | 6.6µM* | 34%
Cc1cc(-c2ccc(C)c(S(=O)(=O)NCCCN3CCN(c4ccccc4)CC3)c2)on1 | / | -17% | / | ? | ?
SMILES | Vaccinia Venus | AMA1-RON2 inh | VACV mCherry inh | Pf growth 96h | Pf growth 48h
O=C(NC(=S)N1CCN(c2nc(-c3ccccc3)cs2)CC1)c1cccnc1 | -25% | 10% | -25% | ? | 10µM*
Cc1cc(C(=O)OC(C(=O)Nc2cccc(C(F)(F)F)c2)c2ccccc2)c(C)o1 (stereo not given) | -28% | -4%[2.32 µM] | -9% | 5.2µM* | 9.3µM*
COc1ccccc1-c1cc(C(F)(F)F)nc(N2CCN(c3ccc(F)cc3)CC2)n1 | 1% | -2% | 3% | 13µM* | -2%
O=C(NCCCc1nc2ccccc2n1CCCCOc1ccccc1)C1CCCCC1 | -26% | / | -13% | / | /
COc1ccc(CNC(=O)c2ccc(NC(=O)N3CCSc4ncccc43)cc2)cc1OC | 1% | / | -11% | / | /
O=C(NC(=S)Nc1ccc(F)c(Cl)c1)C1CC1 | -11% | 0% | i | -6% | -37%
C/C(=N\Nc1nc2ccccc2s1)c1cccs1 | -21% | ? | -23% | 84% | 203%
COc1ccc(S(=O)(=O)N2CCN(C)CC2)cc1 | / | 5% | / | ? | 25%
O=C(N/N=C/c1cc2c3c(c1O)CCCN3CCC2)c1ccccc1O | ? | ? | ? | 2.6µM* | 3.3µM*
N#CC(C#N)=Cc1cc(O)c(O)c(O)c1 | -16% | / | -5% | 11µM* | 7.6µM*
Cc1cc(O)ccc1Cl | -10% | / | -14% | -2% | 2%
CC12CC3CC(C)(C1)CC(C(=O)N1CCCC1)(C3)C2 | -14% | 1% | i | 12µM* | ?
CCCNC(=O)c1cc(-c2ccc(OC)cc2)n(CCCOC)c1C | -15% | -24% | -28% | 39% | 2.1µM*
CCCc1nc2ccc(NC(C)=O)cc2c(=O)n1Cc1ccccc1Cl | / | 8% | / | -20% | ?
CC(C)NCC(O)COc1cccc2ccccc12 (stereo not given) | -9% | -1% | -20% | ? | 10µM*
COC(=O)Nc1ccc(S(=O)(=O)N2CCCc3ccccc32)cc1 | / | -5% | / | 39% | ?
O=C1NC[C@@H](Cc2cccc3ccccc23)N(CC2(c3ccccc3)CC2)C1=O | ? | -4% | ? | 13µM* | 12µM*
CO[C@H]1C[C@H](O[C@@H]2/C(C)=C/C[C@@H]3C[C@@H](C[C@]4(CC[C@H](C)[C@@H](C5CCCCC5)O4)O3)OC(=O)[C@@H]3C=C(C)/C(=N/O)[C@H]4OC/C(=C\C=C\[C@@H]2C)[C@]43O)O[C@@H](C)[C@@H]1O | ? | / | -7% | / | /
O=C(N/N=C/c1sc(=O)n(-c2ccccc2)c1Cl)c1ccccc1 | / | 26% | / | 2.3µM* | ?
CCc1ccc2oc(-c3ccc(C)c(NC(=O)c4cc([N+](=O)[O-])ccc4N4CCOCC4)c3)nc2c1 | -5% | / | 3% | / | /
COc1cccc(NC(=O)c2ccc(CNS(=O)(=O)c3ccc4c(c3)C(C)(C)C(=O)N4C)cc2)c1 | -19% | / | -20% | / | /
COC(=O)c1cc(OC)c(OC)cc1NC(=O)CC1CCCCC1 | -5% | 0% | -5% | 19% | 10µM*
CCOc1ccccc1NC(=O)NC1Cc2ccccc2C1 | / | -1% | / | 8.3µM* | ?
N#Cc1ccc(OCC(=O)N2CCN(S(=O)(=O)c3cccc(Cl)c3)CC2)cc1 | -16% | 20% | -5% | 9.3µM* | ?
Cc1cc(C(=O)Nc2cccc(C)c2C)n(-c2ccccc2)n1 | -20% | -3% | -25% | 21% | 30%
